AI-2 QS modul: Vibrio harveyi AI-2 quorum sensing modulation | Vibrio harveyi JMH597 AI-2 luminescence/OD600 ratio, 9 h; hits give low values; strain lacks LuxN and CqsS sensors; 0 = neutral-control median | activity change, % at 7.5 µM | 0.4% of 300,000 active; in the data active = activity change below about -75%, passing the limit was not always enough;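 also: luminescence divided by OD600 gain over 9 h not by final OD600 alone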
Rin1 Abl inh: inhibitors of human Rin1-Abl protein interaction | P00519+Q13671 | TR-FRET Rin1/Abl binding, biochemical | inhibition, % at 7.35 µM | 0.4% of 360,000 active | AID 588664; in the data active = inhibition above about 5%, passing the limit was not always enough
HGIII-sPLA2 inh: Blocks human group III sPLA2 activity | AID 743126 | Q9NZ20 | inhibition, % at 12.2 µM | 0.56% of 370,000 active | QFRET BODIPY PC-A2 liposome hydrolysis, fluorescence;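 active = inhibition above mean plus 3 SD of compounds lying within the high and low control bounds, cut at about 19% in these data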;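 also: 0% = median of test compound wells and 100% = no enzyme DMSO wells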
ARNT TACC3 PPI: ARNT/TACC3 interaction disruption; AlphaScreen His-ARNT PAS-B/GST-TACC3 binding, luminescence; TACC3 fragment carries E629A point mutation; inhibition, % at 9.99 µM; Q9Y6A5; 0.66% of 390,000 active;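 active = mean inhibition of replicates at least 50% and at least half of replicates each reaching 50%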;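 also: 0% = complete ARNT plus TACC3 wells and 100% = ARNT alone without TACC3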
Rin1-Abl confirm: Rin1-Abl interaction inhibition confirmation | TR-FRET Rin1-Abl binding, purified proteins | 49% of 1,300 active | AID 602124 | inhibition, % at 7.35 µM | shares compounds with Rin1 Abl inh
GFP quench: counter-screen for Rin1-Abl inhibitors: GFP fluorescence quenchers; shares compounds with Rin1 Abl inh; inhibitors/quenchers counterscreen; inhibition, % at 6.75 µM; 8.5% of 1,300 active; AID 602125;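 also: ABL1-eGFP fusion protein alone without its partner RIN1-SBP; 0% = protein with vehicle and 100% = wells lacking protein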
GFP quench dose: counter-screen for Rin1-Abl inhibitors: GFP quenchers, dose response; shares compounds with Rin1 Abl inh; GFP fluorescence interference/quenching counterscreen; IC50, µM; 230 tested, under 10 active; call rule not given here;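 also: ABL1-eGFP fusion protein alone without its RIN1 binding partner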
* marks the source's active call; other numbers are inactive results; / = no result given. Shown are actives, neighbours in structure and some others; about 1.5% of the full set was active somewhere. Rule as the data show it, unless noted: active = inhibition above about 6.5%; inactive = the rest.

SMILES	AI-2 QS modul	Rin1 Abl inh	HGIII-sPLA2 inh	ARNT TACC3 PPI	Rin1-Abl confirm	GFP quench	others
C[C@@H](O)C#Cc1ccc([C@H]2[C@@H](CO)N3CCCCN(C(=O)c4ccc(F)cc4)C[C@H]23)cc1	/	/	/	-5	/	/
O=C1C=C(N2CCOCC2)c2cccc3cccc1c23	/	16*	-51	/	-15	1
CCN(CC)c1cc(-c2ccccc2)ncn1	24	7.6*	12	24	1	-1
CCCN(C)C[C@H]1Oc2ncc(C#Cc3ccccc3OC)cc2C(=O)N([C@H](C)CO)C[C@H]1C	/	/	/	12	/	/
C[C@@H](O)C#Cc1ccc2c(c1)O[C@@H](CN(C)C(=O)C1CC1)[C@@H](C)CN([C@@H](C)CO)S2(=O)=O	/	/	/	18	/	/
O=C(Nc1ccn(CCCN2CCN(c3ccccc3)CC2)c(=O)n1)OCc1ccccc1	/	3	-11	/	/	/
COc1ccc(CN(C)C[C@H]2OCCCC[C@@H](C)Oc3ccc(NC(=O)c4ccccc4)cc3C(=O)N([C@@H](C)CO)C[C@H]2C)cc1	/	/	/	1	/	/
O=c1cc(CO)oc(CN2CCN(CCO)CC2)c1O	13	6.5*	4	4	-2	1
CC(C)(C)c1nnc(NS(C)(=O)=O)s1	51	9.9*	1	-4	1	1
O=C1/C(=C\c2ccc([N+](=O)[O-])cc2)CCc2ccccc21	20	18*	10	3	-1	-1
CC(C)n1cc(CN2CCC(C(=O)Nc3cccc(-c4cccc(Cl)c4)c3)CC2)cn1	17	11*	-30	-3	25*	-1	GFP quench dose=>68
COc1cc(CNCc2cccnc2)ccc1OCC(=O)NC(C)(C)C	-3	0	2	-4	/	/
N=c1ccn(O)cc1CCc1ccccc1	/	17*	3	-7	22*	0	GFP quench dose=>67
Cc1ccc(S(=O)(=O)N2CCOCC2)cc1C(=O)Nc1nc(-c2cccnc2)cs1	16	-3	2	4	/	/
Cc1noc(C)c1NC(=O)NC(c1ccccc1)c1ccccc1	17	6.3*	-1	-9	1	0
COC(=O)C1=C(C)N(C)C(=O)NC1c1cc2c(cc1[N+](=O)[O-])OCO2 (stereo not drawn)	23	15*	-15	33	11*	2
C[C@H](CO)N1C[C@H](C)[C@@H](CN(C)S(=O)(=O)c2cccs2)Oc2ccc(NC(=O)CCCN(C)C)cc2CC1=O	/	/	/	2	/	/
CO[C@H]1CN(C)C(=O)c2ccc(NC(=O)C3CC3)cc2OC[C@H](C)N(CC2CC2)C[C@H]1C	/	/	/	-3	/	/
CCN(CC)c1ccc2cc(C(=O)NNC(=O)c3ccc(S(=O)(=O)N4CCCCC4)cc3)c(=O)oc2c1	32	4.7*	1	8	-1	-1
CNC[C@@H]1Oc2ccc(NS(=O)(=O)c3cn(C)cn3)cc2C(=O)N([C@@H](C)CO)C[C@@H]1C	/	/	/	-5	/	/
O=C(CCCN1C(=O)c2ccccc2C1=O)NC1CCCCCC1	25	-2	2	-3	/	/
CCNc1nc(NCC)n2c(SC(C(=O)Nc3cc(C)ccc3C)c3ccccc3)nnc2n1 (stereo not drawn)	8	0	-42	2	/	/
C=CCn1c(=NC(=O)c2ccc(S(=O)(=O)N3CCCc4ccccc43)cc2)sc2cc(S(N)(=O)=O)ccc21	35	4	-7	-2	/	/
Cc1ccc(S(=O)(=O)NN2C(=O)c3ccccc3NC2c2ccccc2F)cc1 (stereo not drawn)	9	13*	1	-2	-2	-5
CC1(C)CCN2CCC(C)(C)c3c(O)ccc1c32	19	7.6*	-14	13	2	1
SMILES	AI-2 QS modul	Rin1 Abl inh	HGIII-sPLA2 inh	ARNT TACC3 PPI	Rin1-Abl confirm	GFP quench	others
CCSCCOC(=O)C1=C(C)NC2=C(C(=O)CCC2)C1c1coc2ccccc2c1=O (stereo not drawn)	6	20*	1	-1	30*	0	GFP quench dose=>68
Cc1ccccc1C(=O)NNC(=O)CCc1ccccc1	6	1	6	-17	/	/
O=C(C[C@H]1C=C[C@@H](NS(=O)(=O)c2ccc(F)cc2)[C@@H](CO)O1)N1CCC(Cc2ccccc2)CC1	/	/	/	-1	/	/
CO[C@H](CN(C)Cc1nccs1)[C@@H](C)CN([C@@H](C)CO)S(=O)(=O)c1ccc(C)cc1	/	/	/	-2	/	/
O=C(O)c1ccc(CSc2nnc(-c3cccnc3)n2-c2ccc(Br)cc2)cc1	7	21*	0	15	33*	0	GFP quench dose=>68
N=C(N)c1ccc(N=Nc2c(O)ccc3c2[nH]c2ccccc23)cc1	/	22*	5	29	24*	20*
Cc1ccc(C(=O)NCc2ccncc2)cc1S(=O)(=O)Nc1cccc(C)c1C	-1	15*	-7	/	-1	-3
O=C(CCS(=O)(=O)c1ccc(Br)cc1)N1CCN(c2ccccc2Cl)CC1	7	9.0*	-8	-8	-1	0
CCN(C[C@H]1N[C@H](CO)[C@H]1c1ccc(C2=CCCC2)cc1)C(=O)c1ccncc1	/	/	/	9	/	/
Cc1[nH]c(=O)[nH]c(=O)c1/C=N/NC(=O)CCNC(=O)OC(C)(C)C	6	-1	2	12	/	/
CN(CCc1ccccc1)C(=O)c1ccc(NC(=O)Cc2cccc(NC(=O)C3CCN(C(=O)C4CCCC4)CC3)c2)cc1	/	12*	-19	-4	16*	0
COc1cc(OC)cc(-c2n[nH]c(=S)n2-c2ccc3c(c2)OCO3)c1	7	1	8	-2	/	/
C[C@@H]1CCCCO[C@@H](CN(C)S(C)(=O)=O)[C@@H](C)CN([C@H](C)CO)C(=O)c2cc(NC(=O)CCCN(C)C)ccc2O1	/	/	/	-7	/	/
COc1ccc(N2CCN(C(=O)CSc3nnc(-c4cccnc4)n3-c3ccccc3)CC2)cc1	7	8.1*	0	/	5	0
Cc1cc(C)n2c(Nc3ccc4c(c3)OCCO4)c(-c3ccccn3)nc2n1	/	/	0	/	/	/
Oc1ccc(O)c(C=NNC(=S)NC2CC3CC2C2C=CCC32)c1 (stereo not drawn)	/	1	19	/	/	/
OCCNc1ncnc2c1ncn2[C@H]1CN(Cc2ccc(Cl)cc2)C[C@@H](CO)O1	/	7.2*	6	/	5	0
CCN(CC)C(=O)CSc1nc(COc2ccccc2)nc2ccccc12	3	42*	3	-2	37*	0

Screening results: PubChem BioAssay, several laboratories
